From PubChem BioAssay AID743126 (The Scripps Research Institute Molecular Screening Center, 2013)
The campaign covered roughly 370,000 compounds. About 2,100 (0.57%) were called active. Many of the other results were omitted from the sample, so actives are more common in it than they were. Values without a mark were called inactive.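 The calls were made as follows: active = inhibition above mean plus 3 SD of compounds lying within the high and low control bounds (cut at about 19% in these data); inactive = the rest.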

Molecular target: Group 3 secretory phospholipase A2 (Homo sapiens) (UniProt Q9NZ20)
Sequence (Q9NZ20 whole entry, looked up): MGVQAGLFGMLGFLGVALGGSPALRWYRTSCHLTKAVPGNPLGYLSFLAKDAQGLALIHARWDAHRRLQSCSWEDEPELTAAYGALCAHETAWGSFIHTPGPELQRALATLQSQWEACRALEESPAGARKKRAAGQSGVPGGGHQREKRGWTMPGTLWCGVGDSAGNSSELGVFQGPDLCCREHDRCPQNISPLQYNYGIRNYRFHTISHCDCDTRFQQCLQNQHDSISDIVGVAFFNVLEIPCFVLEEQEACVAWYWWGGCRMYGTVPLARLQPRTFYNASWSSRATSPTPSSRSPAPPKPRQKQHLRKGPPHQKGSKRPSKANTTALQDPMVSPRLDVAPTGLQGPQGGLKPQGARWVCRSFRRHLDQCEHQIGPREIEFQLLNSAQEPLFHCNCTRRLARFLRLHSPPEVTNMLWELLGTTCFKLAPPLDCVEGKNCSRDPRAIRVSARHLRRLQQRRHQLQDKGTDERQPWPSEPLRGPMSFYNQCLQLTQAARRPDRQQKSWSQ
Assay: HGIII-sPLA2 enzyme inhibition – biochemical, QFRET, BODIPY PC-A2 liposome substrate, primary screen (AID 743126);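 also: 0% = median of test compound wells and 100% = no enzyme DMSO wells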
Settings: QFRET BODIPY PC-A2 liposome hydrolysis, fluorescence; at 12.2 µM; stronger effect = higher value

Structure (SMILES) | inhibition
COc1ccc(C2Nc3ccccc3C(=O)N2Cc2cccs2)cc1COc1c(C)cccc1C (stereo not given) | 4.57%
CC(=O)O[C@@]1(C(C)=O)CCC2[C@H]3C=C(C)C4=CC(=O)CC[C@@]4(C)C3CC[C@]21C (stereo not given in full) | 14%
O=C(NNC(=O)C1C2CCC(C2)C1C(=O)O)c1ccc(Cl)cc1 (stereo not given) | 4.75%
O=C(NNC(=S)NC(=O)c1cn(-c2ccccc2)nc1-c1ccccc1)c1ccncc1 | 19.6% (active)
O=C(c1ccccc1)c1ccc(-c2ccccc2C(=O)NC2CCCCN(Cc3ccc(Cl)cc3)C2=O)cc1 (stereo not given) | -1.89%
COC(=O)[C@H](C(C)C)N(CCCc1cn(Cc2ccccc2)nn1)S(=O)(=O)c1ccc(F)cc1Br | -15.2%
COc1ccc(/C=C2\CC3(OC(C)=O)CCCN2C3)cc1 (stereo not given) | 2.59%
COc1ccc(CCNC(=O)CSc2nc3c([nH]2)c(=O)n(C)c(=O)n3C)cc1 | 5.11%
Cc1c(C(C)c2ccccc2O)[nH]c2ccccc12 (stereo not given) | -10.4%
CCCCC(=O)N[C@@H]1CC[C@@]23CCCN2C(=O)CCC[C@H]3[C@H]1C | 7.19%
O=C(CSc1nnc(-c2ccccc2)n1Cc1ccco1)Nc1ccccc1-c1ccccc1 | -10.1%
Nn1c(SCC(=O)Nc2cccc3ccccc23)nnc1-c1cc(-c2ccc(F)cc2)n[nH]1 | -0.61%
Cc1ccc(C(=O)CSc2nc3ccccc3c(=O)n2N)o1 | -0.69%
O=C(CCc1c[nH]c2ccccc12)NCCOc1ccccc1 | -37%
Cc1ccc(NC(=O)Nc2cc(C)nn2-c2ccccc2)cc1 | 3.2%
O=S1(=O)c2c(cccc2N2CC[C@H](O)C2)O[C@@H]2CCN1C2 | 4.99%
C[C@@H]1ON(C)[C@H]2C[C@H]3c4[nH]c5cccc(-c6ccc7c(c6)OCO7)c5c4CCN3C[C@@H]12 | -5.9%
O=S1(=O)c2ccc(Br)cc2OC[C@@H](Cc2ccccc2)N1Cc1cn(Cc2ccco2)nn1 | -4.54%
COc1ccc(C2CC=C(C(=O)O)C(c3ccccc3F)N2S(=O)(=O)c2ccc(C)cc2)cc1OC (stereo not given) | -7.23%
CCn1c(=O)n2n(c1=O)[C@@]1(C=C3CCCC[C@H]32)N=C(NC(=O)c2ccccc2)N(Cc2ccccc2)[C@H]1Cc1ccccc1 | 10.8%
Cc1ccccc1CS(=O)(=O)Cc1ccc(C(=O)Nc2ccc(Cl)cc2)o1 | -4.56%
CCN(CC)C(=O)CSc1nc2ccccc2n1CC(=O)N1CCN(c2ccccc2OC)CC1 | 0.24%
O=C(CSc1nnc(-c2cccc(Cl)c2)n1Cc1ccco1)Nc1ccc(OCc2ccccc2)cc1 | -12.1%

Structure (SMILES) | inhibition
COC(=O)[C@H](C(C)C)N(CCc1cn(Cc2ccccc2)nn1)S(=O)(=O)c1ccc(F)cc1Br | -2.33%
COC(=O)c1ccc2nc(-c3ccccc3)c(Cc3ccc(OC)cc3C)n2c1 | -8.3%
COc1cccc(CNC(=O)CCN2C(=S)NC(C)(C)CC2C)c1 (stereo not given) | 6.8%
O=C(NC1CCC1)c1ccc(C#CC2CC2)cn1 | 8.79%
Cc1ccc(NC(=O)CN(C)Cc2ccc(F)cc2)c([N+](=O)[O-])c1 | -1.08%
COC(CNC(=O)[C@H](Cc1ccccc1)NC1(C(=O)NC2CCCCC2)CCCCC1)OC | -3.08%
CC(=O)c1nnn(-c2ccc(Cl)cc2C#N)c1C | 21.4% (active)
CN(C)C(=S)Nc1ccc(Br)cc1Cl | 1.77%
CN(C)Cc1cn(-c2ccc(-c3noc4c3C(=O)N(CC(=O)N3CCOCC3)CC4)cc2)nn1 | 1.51%
O=c1cnnc(Nc2ccccc2)[nH]1 | 6.17%
NC(=O)C1(Nc2ccc(-c3ccccc3)cc2)CCCC1 | 0.79%
CC(C)=CCCC1(C)C=Cc2c(ccc3c2[nH]c2cc(O)c(C)cc23)O1 (stereo not given) | 22.9% (active)
COc1ccc(CSc2nnc(-c3cccc(C)c3)n2C)cc1 | 11.9%
Fc1ccc2nc(COCc3nc4ccc(F)cc4[nH]3)[nH]c2c1 | -3%
CCc1c(Nc2ccccc2C)nc(N)[nH]c1=O | 8.22%
CC(=O)NC(c1cccs1)c1cc(Br)c2cccnc2c1O (stereo not given) | 22% (active)
CC(=O)C1(C(=O)Nc2nccs2)CC(c2ccccc2C(F)(F)F)=NO1 (stereo not given) | -9.84%
COC(=O)[C@]12C[C@H](CC(=O)N3CCOCC3)C(=O)N(Cc3ccc(Cl)cc3Cl)C1=C[C@H](COCc1ccccc1)O[C@@H]2C | -3.17%
Nc1ccc(Nc2ccccc2)cc1 | 19.5% (active)
O=C(NNC(=S)NC1CCCCC1)c1ccccc1Cl | 20.1% (active)
O=C(NC1CCC1)c1ccc(C#Cc2cccc(F)c2)c[n+]1[O-] | -4.97%
CCc1ccc(-c2nn(-c3ccccc3)cc2CSC(=N)N)cc1 | 15.7%
CCOC(=O)CNC(=O)/C=C/c1c(Cl)cccc1Cl | -5.13%

Structure (SMILES) | inhibition
Nc1ccc2c(c1)C(O)c1ccc(Cl)cc1-2 (stereo not given) | 19.6% (active)
C#CCNC(=O)C[C@H]1C[C@@]2(C(=O)OC)C(=C[C@H](C(C)C)O[C@@H]2C2CC2)N(Cc2ccco2)C1=O | 3.7%
COc1cc(NS(=O)(=O)c2ccc3ccccc3c2)c2ncccc2c1 | 23.8% (active)
CC(NC(=O)Cn1cc(C(F)(F)F)cc(Cl)c1=O)c1ccccc1 (stereo not given) | 0.8%
Cc1ccc(NCc2n[nH]c(=S)n2-c2ccccc2)cc1Cl | 12.3%
CN(C)S(=O)(=O)c1cccc(NC(=O)COC(=O)/C=C/c2cccs2)c1 | -11.5%
N=C(N)SCc1cccc2ccccc12 | 35.3% (active)
CCOC(=O)C1(Cc2cccc(OC)c2)CCCN(C(=O)CCSC)C1 (stereo not given) | 19.5% (active)
CN(CCc1ccccc1)C(=O)Cn1nc(-c2ccccc2)ccc1=O | 4.61%
Cc1cccc(C(=O)Nc2c(-c3ccc(F)cc3)nc3ncccn23)c1 | -0.59%
Brc1ccccc1C1N=C(c2ccccc2)NO1 (stereo not given) | 9.79%
COc1ccc(-n2c(SCC(=O)Nc3ccccc3-c3ccccc3)nnc2-c2cccnc2)cc1 | -5.21%
Cc1ccc(CSc2nnc(SCC(=O)NN=Cc3cc(Br)ccc3F)s2)cc1 | 8.12%
CC(C)CNc1cccc2c1S(=O)(=O)N(Cc1cn(Cc3ccccc3C(F)(F)F)nn1)Cc1ccccc1O2 | 6.58%
COc1cc(OC)cc(C2=Cc3ccccc3C(CC(=O)c3ccco3)N2c2ccc(-c3cnc(OC)nc3)cc2)c1 (stereo not given) | 20.3% (active)
Cc1nn(C)cc1C(=O)NNC(=S)Nc1ccc(Cl)cc1 | 7.95%
O=C(N/N=C/c1cc(Cl)cc([N+](=O)[O-])c1O)C(O)(c1ccccc1)c1ccccc1 | 21.2% (active)
CC(C)C(C#CC1CC1)N(Cc1ccc2c(c1)OCO2)C(N)=NC(=O)/C=C/c1cccc(C(F)(F)F)c1 (stereo not given) | 3.76%
Cc1nnc(Sc2nc3c(c(=O)[nH]c(=O)n3C)n2Cc2ccccc2)s1 | 19.7% (active)
COc1ccc(-n2c(SCC(=O)Nc3ccc(C)c(Cl)c3)nc3ccccc3c2=O)cc1 | 14.2%
Cc1cc(-c2n[nH]c(=S)n2-c2ccc(C)c(C)c2)no1 | 20.5% (active)
C=C(C)C#CC(Cc1ccccc1)NCC1CC1 (stereo not given) | 4.73%
COc1cc(/C=C/C(=O)n2cnc3ccccc32)cc(OC)c1OC | 11.9%

Structure (SMILES) | inhibition
Cc1cc(C)cc(NC(=O)N2CCC(N(C)CCC(C)C)CC2)c1 | 10.3%
CCC(=O)Nc1ccc2c(c1)C(=O)N(C)[C@@H]1CC[C@@H](CC(=O)NCCc3ccccc3)O[C@H]1CO2 | 4.64%
Oc1ccc(/C=C/c2c(F)cccc2F)c2cccnc12 | 16%
CN(C)CC(=O)N[C@@H]1C[C@@H]2O[C@H](CO)CC[C@@H]2O[C@@H]1CCc1ccc(C#Cc2ccccc2)cc1 | -19.5%
Cc1ccc(NC(=O)C2CC2c2ccccc2)cc1 (stereo not given) | -0.8%
CCc1ccc(NC2Nc3cc(C)nn3S2)cc1 (stereo not given) | 23.9% (active)
Nc1ccc2nn(-c3ccc(Cl)cc3)nc2c1 | 0.58%
CCc1ccccc1NC(=O)CSc1nnc(-c2cccs2)o1 | 0.47%
Cc1ccc(S(=O)(=O)N2CCOCC2)cc1C(=O)NC(=S)N(Cc1ccccc1)C(C)C | 23.9% (active)
COC(=O)C[C@@H]1CC[C@@H]2[C@@H](COc3ccc(NC(=O)Nc4ccc(F)c(F)c4)cc3C(=O)N2C)O1 | -13.5%
NC(Cc1ccc(F)cc1)c1csc(Nc2nncc3ccccc23)n1 (stereo not given) | 9.76%
O=C(Cc1c(Cl)cccc1Cl)NC1CC1 | 2.07%
CC(C)N1CCCCC(NC(=O)C(C)(C)C)C1=O (stereo not given) | -4.58%
CCOc1ccc(/C=N\NC(=O)c2c(C)nc3cc(C)ccn23)cc1 | 1.86%
CNC(=S)N/N=C/c1ccc(OCc2ccccc2)c(Br)c1 | 0.16%
Cc1ccc(C(=O)N(Cc2ccccn2)CC2CCCO2)cc1 (stereo not given) | 1.49%
NC(Cc1ccccc1)c1csc(Nc2cc(Oc3ccccc3)ncn2)n1 (stereo not given) | 30.9% (active)
COc1ccc(N2CCN(CCNS(=O)(=O)c3ccc([N+](=O)[O-])cc3)CC2)cc1 | -4.09%
CN1[C@H](Cc2ccccc2)COc2cccc(N3CCSCC3)c2S1(=O)=O | -2.69%
COc1cccc(CNCc2ccc3c(c2)OCO3)c1 | 3.34%
CCOC(=O)[C@@]12CCC3=C1N(CCC3)C(=O)[C@H](CC(=O)N1CCN(C(=O)c3ccco3)CC1)C2 | 8.67%
